Records with an inconclusive call do not appear. Where a call stands in place of a potency, no number is given. Values without a mark were called inactive. Active and inactive are the calls of the source. The call rests on the fitted dose curve; in most records, active means well fitted cell-killing curve with a large enough effect in the repeat runs; inconclusive means weak or mixed curves, or effect the other way; inactive means no such curve, though single readings can be large or run the other way.

Data on 40 compounds can be found in PubChem BioAssay (Tox21).
Potency means the concentration at half of the fitted maximal effect.

This test in a line: qHTS assay to identify small molecule antagonists of the thyroid receptor (TR) signaling pathway - cell viability counter screen (AID 743064). Further: nearly all actives have a fitted effect of over 50% in size. To be noted: GH3.TRE-Luc viability, CellTiter-Fluor, 24 h; series mostly up to 70.3 µM. The source says:
National Center for Advancing Translational Sciences [NCATS]
NIH Chemical Genomics Center [NCGC]
U.S. Environmental Protection Agency [EPA]
National Institutes of Environmental Health Sciences [NIEHS]
National Toxicology Program [NTP]
U.S. Food and Drug Administration [FDA]
Thyroid receptor (TR), a nuclear hormone receptor, plays an important role in development, proliferation, differentiation, metabolism, brain function, and cardiovascular system. […] To profile the Tox21 10K compound library in TR signaling, a cell-based GH3-TRE-Luc assay (GH3.TRE-Luc cell line, developed by the laboratory of Dr. Albertinka J. Murk, Wageningen University) was used to measure the inhibition of TR. GH3 (rat pituitary tumor) cells stably expressing a TR activity sensor consisting of two TR response elements and a luciferase reporter gene. The cytotoxicity of the Tox21 compound library against the GH3.TRE-Luc cell line was tested in parallel by measuring the cell viability using CellTiter-Fluor assay (Promega, Madison, WI) in the same wells.
Tox21 Assay Protocol Summary:
GH3.TRE-Luc cells were dispensed at 1500 cells/4 uL/well into 1536-well white solid bottom plates using a Multidrop Combi dispenser (Thermo Fisher Scientific Inc., Waltham, MA). After the assay plates were incubated at 37 C for 4 hours, 23 nL of library compound or DMSO controls was transferred to the assay plates by a pintool station (Kalypsys, San Diego, CA), followed by addition of 1 ul of T3 (1 nM, final concentration in the wells) to stimulate TR transactivation. The assay plates were incubated at 37 C for 23.5 h, and then 1 uL of CellTiter-Fluor reagent (Promega, Madision, WI) of measuring cytotoxicity was added to each well using a Bioraptr Flying Reagent Dispenser (FRD) workstation (Beckman Coulter, Indianapolis, IN, USA). The plates were incubated at 37C and 5% CO2 for additional 30 min, and fluorescence intensity was measured by a ViewLux plate reader (PerkinElmer, Shelton, CT).
In general terms: Quantitative high-throughput screening tests each substance at several concentrations.
In the case of `C[C@H]1O[C@@H](n2cc(F)c(=O)[nH]c2=O)[C@H](O)[C@@H]1O`, the Potency entry was “inactive”.

With `CCC(C(=O)NC(N)=O)c1ccccc1` (stereo not given), the Potency entry is “inactive”.

As for `C=C(C)[C@@H]1CCC2=CC(=O)C[C@@H](C)[C@]2(C)C1`, the Potency result is “inactive”.

`CC/C=C\CCCCO`: the Potency entry is “inactive”.

In the case of `C=C(C)C(=O)NCCC[N+](C)(C)C`, the Potency entry was “inactive”.

Turning to `CC(C)COC(=O)c1ccccc1O`, the Potency result is “inactive”.

For the compound `CCN1CCCC(OC(=O)C(c2ccccc2)c2ccccc2)C1` (stereo not given), the Potency is 12.7 µM (active).

Take `C1=C\CC/C=C\CC/C=C\CC/1`: the Potency result was “inactive”.

Take `CCO[Si](C)(OCC)OCC`: the Potency entry is “inactive”.

Turning to `C=C(C)C1CC=C(C)C(O)C1` (stereo not given), the Potency result was “inactive”.

With `c1ccc(CCCc2ccccn2)cc1`, the Potency entry was “inactive”.

As for `Cc1nccn1CC1CCc2c(c3ccccc3n2C)C1=O` (stereo not given), the Potency entry is “inactive”.

For the compound `NC(CS)C(=O)O` (stereo not given), the Potency result was “inactive”.

Turning to `CC(C)[C@H](N)C(=O)OCCOCn1cnc2c(=O)[nH]c(N)nc21`, the Potency entry is “inactive”.

Turning to `OC/C=C/c1ccccc1`, the Potency entry was “inactive”.

As for `NC(=S)Nc1cccc2ccccc12`, the activity change, negative = cytotoxic was -2.02% [at 8.44 µM].

In the case of `COCCOC(=O)CC#N`, the Potency result is “inactive”.

As to `COC(=O)[C@H]1[C@H]2C[C@@H]3c4[nH]c5cc(OC)ccc5c4CCN3C[C@H]2C[C@@H](OC(=O)COc2ccc(OC)cc2)[C@@H]1OC`, the Potency entry was “inactive”.

Regarding `O=S(=O)(c1cccc2cnccc12)N1CCCNCC1`, the Potency entry is “inactive”.

On to `OCCN1C[C@H](O)[C@@H](O)[C@H](O)[C@H]1CO`, for which the Potency result was “inactive”.

On to `NCCNC(=O)c1ccc(Cl)cn1`, for which the Potency result was “inactive”.

With `Nc1cc(N)cc(C(=O)O)c1`, the Potency entry is “inactive”.

Regarding `C=C(C)[C@H]1CC=C(C)CC1`, the Potency entry was “inactive”.

`CC(C)CCCC(C)CCCC(C)CCCCC(C)CCCC(C)CCCC(C)C` (stereo not given): the Potency entry is “inactive”.

On to `Cc1cc(C)c(NC(=O)CN(CC(=O)O)CC(=O)O)c(C)c1Br`, for which the Potency entry was “inactive”.

Take `CC(C)COC(=O)C(C)C`: the Potency result is “inactive”.

Turning to `O=C1C(CCS(=O)c2ccccc2)C(=O)N(c2ccccc2)N1c1ccccc1` (stereo not given), the Potency result was “inactive”.

Turning to `CC(C)c1ccc2oc3nc(N)c(C(=O)O)cc3c(=O)c2c1`, the Potency result is “inactive”.

`CC(C)c1cccc(O)c1`: the Potency entry was “inactive”.

For `NS(=O)(=O)c1cc(C2(O)NC(=O)c3ccccc32)ccc1Cl` (stereo not given), the Potency result is “inactive”.

`CC(CCO)CCCC(C)(C)O` (stereo not given): the Potency entry was “inactive”.

Regarding `O=Cc1ccccc1[N+](=O)[O-]`, the Potency result was “inactive”.

Consider `CCOC(=O)Cn1c(=O)sc2cccc(Cl)c21`, for which the Potency result was “inactive”.

In the case of `COc1cc(CCC(C)=O)ccc1O`, the Potency result is “inactive”.

As to `C=C[Si](OC)(OC)OC`, the Potency result is “inactive”.

For `CN1[C@@H]2CC[C@H]1CC(NC(=O)n1c(=O)[nH]c3ccccc31)C2` (stereo not given in full), the Potency entry is “inactive”.

Regarding `Cc1ccccc1Br`, the Potency entry was “inactive”.

On to `NC(=O)CCCCC1CCSS1` (stereo not given), for which the Potency result was “inactive”.

In the case of `CCc1cc(S(=O)(=O)O)c2cc(C(C)C)cccc1-2`, the Potency entry was “inactive”.

Turning to `CC1=CC(=O)CCC1`, the Potency entry is “inactive”.
